Assay outcomes as filed in PubChem BioAssay.
ELG1 genotoxic: qHTS screen for small molecules that induce genotoxicity in human embryonic kidney (HEK293T) cells expressing luciferase-tagged ELG1; hit rate 1.3% among 330,000; Potency, µM (top dose mostly 46 µM), without a hit: at the highest dose activity change, positive = activation, usual class: activators; HEK293T ELG1-luciferase reporter, luminescence, 16 h; AID 504466, 2011; note: % of control where 0% means no effect; nearly all actives have a fitted effect of over 60% in size
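HEK293T cells expressing luciferase-tagged ELG1 were exposed to compound or DMSO vehicle for 16 hr at 37 °C and 5% CO2. Luciferase activity was then measured with ONE-Glo after 30 min at room temperature.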
Rab9 promoter act: qHTS Assay for Rab9 Promoter Activators; Huh7 Rab9 promoter-luciferase reporter, luminescence, 24 h; Potency, µM (highest dose often 9.22 µM), for the others: at the highest dose activation, negative = inhibition, hits mostly activators; hit rate 2.8% among 320,000; AID 485297, 2010; note: % of control where 0% means no effect; nearly all actives have a fitted effect of over 60% in size
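Promoter activation is measured as luciferase luminescence in Huh7 cells stably transfected with a Rab9 promoter–luciferase construct, following 24 h compound exposure at 37 °C and 10 min reagent incubation at ambient temperature.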
FLuc counter: qHTS profiling assay for firefly luciferase inhibitor/activator using purifed enzyme and Km concentrations of substrates (counterscreen for miR-21 project) | purified FLuc, Km substrates, luminescence inhibition | Potency, µM (titrated, usually from 57.5 µM), inactives show at the top dose activity change, negative = inhibition, hits mostly inhibitors | AID 588342, 2011 | hit rate 6.9% among 360,000 | Luciferin 4-monooxygenase (Photinus pyralis), P08659;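 note: plate controls were vehicle for no effect and reference inhibitor for full effect; nearly all actives have a fitted effect of over 55% in size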
Target sequence (P08659 whole entry, looked up): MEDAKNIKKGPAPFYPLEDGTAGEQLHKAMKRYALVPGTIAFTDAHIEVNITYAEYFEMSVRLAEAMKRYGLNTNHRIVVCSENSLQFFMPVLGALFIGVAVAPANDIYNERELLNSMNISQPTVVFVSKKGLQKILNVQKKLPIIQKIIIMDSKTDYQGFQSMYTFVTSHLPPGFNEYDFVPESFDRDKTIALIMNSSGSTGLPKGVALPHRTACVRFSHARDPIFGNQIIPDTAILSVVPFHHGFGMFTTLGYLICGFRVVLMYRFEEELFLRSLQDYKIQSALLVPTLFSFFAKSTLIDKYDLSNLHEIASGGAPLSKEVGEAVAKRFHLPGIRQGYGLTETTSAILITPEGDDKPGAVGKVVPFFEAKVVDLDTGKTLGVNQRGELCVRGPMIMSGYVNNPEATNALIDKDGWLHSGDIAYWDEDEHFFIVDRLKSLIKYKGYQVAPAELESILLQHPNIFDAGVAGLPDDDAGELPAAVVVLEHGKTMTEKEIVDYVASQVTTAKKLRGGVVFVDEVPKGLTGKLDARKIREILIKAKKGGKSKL
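Purified P. pyralis luciferase (10nM final) with 10uM D-luciferin and 10uM ATP (Km levels) in 50mM Tris acetate pH 7.5, 10mM Mg acetate, 0.01% Tween-20, 0.05% BSA; qHTS 6-point titration, ~60 µM downward; luminescence read.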
NPC1 prom act: qHTS Assay for NPC1 Promoter Activators | Huh7 NPC1 promoter luciferase reporter, 24 h | Potency, µM (doses to about 9.22 µM), for the others: top-dose activation, usual class: activators | hit rate 2.4% among 320,000 | AID 485313, 2010; note: % of control where 0% means no effect; nearly all actives have a fitted effect of over 60% in size
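Luminescence from an NPC1 promoter-driven luciferase reporter in stably transfected Huh7 cells was measured after 24 h compound treatment at 37 °C, followed by 10 min ambient incubation with luciferase detection reagent.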
KinaseGlo FLuc: Counterscreen for Luciferase (Kinase-Glo TM) Inhibition. Luciferin 4-monooxygenase (Photuris pensylvanica), Q27757. Kinase-Glo luciferase, ATP luminescence, 8 min. Potency, µM (highest dose often 38.3 µM), without a hit: at the top dose activity change, negative = inhibition, usual class: inhibitors. hit rate 0.28% among 200,000. AID 1379, 2008; note: % is set by controls: 0 for no effect and ±100 for the full control effect; nearly all actives have a fitted effect of over 60% in size
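Luminescence was the read-out, taken after 8-minute incubation at ambient temperature. Luciferase turned over luciferin with 10 uM ATP in imidazole pH 7.2 buffer containing KCl, MgCl2, Tween 20 and BSA.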
SMN2 splice up: qHTS Assay for Enhancers of SMN2 Splice Variant Expression; HEK293 SMN2-luciferase splicing reporter, luminescence, 30-36 h; Potency, µM (highest dose often 46.1 µM), for inactives: at the highest dose activity change, positive = activation, usual class: activators; hit rate 2.8% among 210,000; AID 1458, 2008; note: % of control where 0% means no effect; nearly all actives have a fitted effect of over 55% in size
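qHTS luciferase splicing reporter: luminescence rises when SMN2 exon 7 is included in transfected HEK293 cells. Compound exposure lasted 30-36 h at 37C, with 4.5 mM final sodium butyrate as control, followed by a ONE-Glo read.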
Numbers without * were called inactive; ? = inconclusive; . = not tested or not shown; [ ] = another dose, or the depositor's remark. Hits are enriched below; roughly 7.3% of the tested compounds scored in any of these assays. Calls come from the whole dose curve; as a rule, active = well fitted curve in the direction sought with a large enough effect; inconclusive = small, poorly fitted or top-dose-only effect, or another doubt; inactive = no such curve, though single readings can be large; an effect the other way counts as inactive or inconclusive. Potency is the fitted concentration of half-maximal effect.

SMILES	ELG1 genotoxic	Rab9 promoter act	FLuc counter	NPC1 prom act	KinaseGlo FLuc	SMN2 splice up
CC(C)c1nn2c(=O)cc(COC(=O)c3ccc(NC(=O)COc4ccccc4)cc3)nc2s1	.	.	1.7%	.	.	.
CN(C)c1ccc(/C=N/NC(=O)c2sccc2-n2cccc2)cc1	-1.2%	3.98µM*	?	?	0.3%	19.7%
Cc1ccc(/C=C/c2nc3ccccc3[nH]2)cc1	.	.	0.0757µM*	.	.	.
O=[N+]([O-])c1ccc(Nc2ccccc2)c2nonc12	-4.4%	8.4%	-15.2%	0.3%	.	.
COc1ccc(C2=C(C)C(N3CCC(C(=O)Nc4cc(C)ccc4C)CC3)=NS2(=O)=O)cc1	.	.	5.4%	.	.	.
COc1ccc(OCC(=O)N/N=C(\C)c2ccc(OC)cc2)cc1	1.1%	0.9%	23.9µM*	-1.5%	1.6%	-8.3%
Fc1cccc(-c2nnn3c2nc(Cl)c2ccccc23)c1	24.0%	-0.9%	1.69µM*	-3.9%	-6.8%	1.2%
CCc1cccc(C)c1NC(=O)CSc1nc2ccccc2nc1Cc1ccccc1	.	.	-2.0%	.	.	.
Cc1cc(C(=O)N/N=C/c2cccc3ccccc23)c(C)o1	?	19.4%	19µM*	12.7%	.	.
Cc1ccc(OCC(=O)Nc2ccc(C)c(F)c2)c([N+](=O)[O-])n1	?	2µM*	9.53µM*	2.24µM*	.	.
CCCCSC(=O)Nc1ccccc1	?	6.9%	16.9µM*	-0.8%	6.5%	7.4%
CCOC(=O)Cc1csc(NC(=O)c2ccc(C)cc2)n1	-3.6%	14.0%	10.7µM*	13.9%	-8.0%	.
Cn1cnc(S(=O)(=O)N2CCCC(C(=O)NCc3ccccc3)C2)c1 (configuration not stated)	.	.	-1.6%	.	.	.
CN(C)C(CNC(=O)c1ccc(NC(=O)c2cccs2)cc1)c1ccccc1 (configuration not stated)	0.3%	-5.1%	-0.2%	-3.0%	.	.
O=C(Nc1ccc(N2CCCC2)cc1)c1cccc(F)c1	0.366µM*	0.316µM*	1.35µM*	0.355µM*	?	0.631µM*
O=C(O)c1ccccc1C(=O)NCCCn1ccnc1	0.3%	0.1%	-0.5%	-4.4%	.	.
CC(=O)c1ccc(NC(=O)CSc2cn(CC(=O)N3CCCCCC3)c3ccccc23)cc1	.	.	-12.5%	.	.	.
CSCC(=O)N1CCCC(CNC(=O)c2ccc(-c3ccccc3)cc2)C1 (configuration not stated)	-6.4%	-2.1%	21.3µM*	2.3%	1.8%	.
NNC(=O)c1ccc2ccccc2n1	1.2%	0.9%	-4.6%	0.6%	0.5%	12.5%
Cn1c(=O)n(C)c2cc(/C=N/NC(=O)c3ccc(Cl)cc3)ccc21	4.6%	2.3%	-0.9%	-4.9%	.	.
CCc1ccc(-c2nc(SCC(=O)N(CC)C3CCS(=O)(=O)C3)n[nH]2)cc1 (configuration not stated)	9.0%	?	3.38µM*	21.4%	.	.
C=CCNc1ncnc2c1cnn2-c1ccc(Cl)cc1	1.84µM*	1.12µM*	0.849µM*	0.891µM*	-1.7%	2.82µM*
Cc1ccc(N/C=C(/C#N)c2ccsc2)cc1	.	.	16.9µM*	.	9.3%	?
O=C(Nc1ccc(Cl)cc1)c1cc2c(Cl)nc3ccccc3c2s1	.	.	-3.4%	.	.	-1.7%
CN(C)S(=O)(=O)c1cccc(NC(=O)c2ccc3c(c2)OCCO3)c1	-0.4%	?	9.53µM*	3.16µM*	.	.
SMILES	ELG1 genotoxic	Rab9 promoter act	FLuc counter	NPC1 prom act	KinaseGlo FLuc	SMN2 splice up
Cc1cc2nc(-c3ccc(=O)[nH]c3)n(Cc3ccccc3)c2cc1C	?	11.2%	15.1µM*	-3.7%	.	.
Cc1c(/C=N/NC(=O)c2ccc3c(c2)OCO3)cnn1C	2.7%	1.5%	?	0.9%	-5.5%	-2.8%
O=C(O)c1cccc(NC(=O)c2cccc(S(=O)(=O)Nc3cccc([N+](=O)[O-])c3)c2)c1	-0.3%	4.2%	?	2.0%	.	.
CCc1ccc(-c2nc(SCC(=O)c3c(N)n(C4CC4)c(=O)[nH]c3=O)n[nH]2)cc1	-0.6%	26.9%	2.13µM*	14.3%	.	.
O=C(Nc1ccc(Br)cc1F)c1cc(S(=O)(=O)NCc2ccc(F)cc2)ccc1F	.	.	-7.3%	.	.	.
Cc1ccc(Nc2nnc(SCC(=O)Nc3cccc(S(=O)(=O)N4CCCCC4)c3)s2)cc1	-2.3%	17.3%	2.69µM*	15.5%	2.5%	24.4%
COc1cccc(CNC(=O)C2CCCCN2S(=O)(=O)c2ccc(F)cc2)c1 (configuration not stated)	.	.	-1.1%	.	.	.
CCN(CC)CCN1C(=O)C(=O)/C(=C(/O)c2cnn(-c3ccccc3)c2C)C1c1ccc(C)o1 (configuration not stated)	?	?	?	29.9%	-3.9%	7.5%
O=C1CC(c2ccc(O)c(O)c2)Oc2cc(O)cc(O)c21 (configuration not stated)	0.1%	-10.6%	-13.0%	-12.1%	-0.7%	-18.1%
Cc1cccc(-c2nsc(SCC(=O)Nc3cc(C)on3)n2)c1	3.4%	5.4%	5.4%	2.4%	-5.5%	-7.3%
O=C(COC(=O)c1ccccn1)c1cccc(Br)c1	-0.8%	-4.6%	19µM*	?	.	.
COc1ccc(-c2csc(NC(=O)c3ccccc3F)c2C(=O)O)cc1	-3.9%	16.6%	23.9µM*	?	.	.
COc1ccc2nc(N3CCOCC3)cc(C)c2c1	8.2µM*	2.82µM*	5.36µM*	?	-1.0%	11.2µM*
CCOc1ccc(C2c3[nH]c4ccccc4c3CCN2C(=O)CCc2ccccc2)cc1 (configuration not stated)	.	.	3.2%	.	.	.
COc1cc(/C=C/c2nc3ccccc3c(=O)[nH]2)ccc1OC(F)F	27.4%	?	?	5.01µM*	.	.
Cc1cc(C)c(CN2C(=O)c3ccccc3S(=O)(=O)c3ccc(C(=O)OCC4CCCO4)cc32)c(C)c1 (configuration not stated)	.	.	-1.8%	.	.	.
CCn1c(SCC(=O)c2cccs2)nnc1-c1ccco1	17.3%	21.0%	21.3µM*	17.3%	-1.8%	-0.8%
CCCCCC(=O)NNC(=O)Nc1ccccc1	-1.5%	2.6%	0.4%	-0.8%	1.5%	12.2%
CC(O)CNc1nc2sc3c(c2c(=O)n1CCc1ccccc1)CCCCC3 (configuration not stated)	2.8%	0.2%	?	-0.6%	1.9%	3.9%
COc1ccccc1/C=N/NC(=O)c1ccccc1Cl	0.0%	-4.8%	?	-1.2%	-2.0%	12.1%
COc1ccc(Cn2c(SCc3ccc(C(=O)NC4CCCCC4)cc3)nc3cccnc32)cc1	.	.	-1.9%	.	.	.
